Results filed as inconclusive are left out. Calls of active or inactive are those of the source. Calls follow the shape of the dose curve; as a rule, active = well fitted activation curve with a large enough effect in the main read-out, with a control signal flat (not every such curve was filed as active); inconclusive = small, poorly fitted or top-dose-only effect, or effect the other way, or a change in a side signal; inactive = flat fitted curve, though single readings scatter.
biological target: 3',5'-cyclic-AMP phosphodiesterase 4B (Homo sapiens) (UniProt Q07343); experiment: qHTS Assay for Inhibitors of PDE-IV (AID 607); settings: HEK293 ACTOne CNG channel cells, membrane potential fluorescence; series mostly up to 22.9 µM
Sequence (Q07343 whole entry, looked up): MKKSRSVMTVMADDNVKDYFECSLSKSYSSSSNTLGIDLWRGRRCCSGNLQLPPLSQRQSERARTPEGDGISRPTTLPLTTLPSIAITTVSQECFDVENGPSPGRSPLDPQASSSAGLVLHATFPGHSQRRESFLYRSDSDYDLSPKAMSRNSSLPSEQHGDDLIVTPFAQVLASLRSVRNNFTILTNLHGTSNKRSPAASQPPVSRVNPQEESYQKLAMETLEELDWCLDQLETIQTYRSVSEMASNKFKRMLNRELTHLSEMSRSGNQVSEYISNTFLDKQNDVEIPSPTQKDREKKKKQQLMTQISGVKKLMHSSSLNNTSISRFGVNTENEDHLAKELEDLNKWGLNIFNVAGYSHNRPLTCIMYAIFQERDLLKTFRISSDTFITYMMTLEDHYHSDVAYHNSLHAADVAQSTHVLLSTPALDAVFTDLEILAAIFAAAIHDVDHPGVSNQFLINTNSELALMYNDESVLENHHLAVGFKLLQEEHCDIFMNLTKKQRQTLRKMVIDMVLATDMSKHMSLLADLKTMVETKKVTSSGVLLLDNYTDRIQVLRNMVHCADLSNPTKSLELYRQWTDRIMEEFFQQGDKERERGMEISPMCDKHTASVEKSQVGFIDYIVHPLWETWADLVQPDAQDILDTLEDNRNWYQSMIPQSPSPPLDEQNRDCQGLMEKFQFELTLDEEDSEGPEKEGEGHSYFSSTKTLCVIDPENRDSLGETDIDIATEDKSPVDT
How it was run: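 The readout is membrane depolarisation from a cAMP-sensing CNG channel, detected with a potential dye at ex 535/em 590. Cells were HEK293-derived (endogenous PDE-IV) at 1000 cells/well, titrated up to 22.9 uM final.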

outcome, inactive:
COC(=O)[C@@]1(Cc2ccc(F)cc2)[C@H]2c3cc(C(=O)N4CCCC4)n(CCSCCO)c3C[C@H]2CN1C(=O)c1ccccc1
COC(=O)[C@@]1(Cc2ccc(OC)cc2)[C@H]2c3cc(C(=O)N(C)C)n(Cc4ccc(O)c(OC)c4)c3C[C@H]2CN1C(=O)c1ccccc1
COCCNC(=O)[C@H]1C[C@@H]1[C@H](NP(=O)(c1ccccc1)c1ccccc1)c1ccccc1
COC(=O)[C@@]1(Cc2ccc(OC)cc2)[C@@H]2[C@@H](CC(=O)[C@H]2CC(=O)C(=O)N(C)C)CN1C(=O)c1ccccc1
C[C@@H](C(=O)Nc1ccc2ccccc2c1)[C@H]1C[C@]1(C)[C@H](NS(=O)(=O)c1ccccc1)c1ccccc1
Cc1c2c(nc3ccccc13)OCC2
C[C@@H](C(=O)Nc1ccc2ccccc2c1)[C@@H]1C[C@@]1(C)[C@@H](NS(=O)(=O)c1ccccc1)c1ccccc1
COC(=O)[C@@]1(Cc2ccc(OC)cc2)[C@H]2c3cc(C(=O)N(C)C)n(CCF)c3C[C@H]2CN1C(=O)c1ccccc1
Cc1ccc(CNC(=O)[C@H](C)[C@@H]2C[C@@]2(C)[C@@H](NC(=O)OCc2ccccc2)c2ccccc2)o1
COC(=O)[C@@H]1C[C@H]1[C@@H](NS(=O)(=O)c1ccccc1)c1ccccc1
COC(=O)[C@@]1(Cc2ccc(OC)cc2)[C@H]2c3cc(C(=O)N(C)C)n(Cc4c(CO)[nH]cc(C)c4=O)c3C[C@H]2CN1C(=O)c1ccccc1
COC(=O)[C@@]1(Cc2ccccc2)[C@H]2c3cc(C(=O)N(C)C)n(Cc4ccccc4)c3C[C@H]2CN1C(=O)c1ccccc1
Cc1cc(C(=O)N[C@H](c2ccccc2)[C@@]2(C)C[C@@H]2[C@@H](C)C(=O)Nc2ccc3ccccc3c2)no1
C[C@@H](C(=O)Nc1ccc2ccccc2c1)[C@H]1C[C@]1(C)[C@H](NC(=O)c1cccnc1)c1ccccc1
Cc1cc(CNC(=O)[C@H](C)[C@H]2C[C@]2(C)[C@H](NC(=O)OCc2ccccc2)c2ccccc2)nn1C
COC(=O)[C@@]1(Cc2ccccc2)[C@H]2c3cc(C(=O)N(C)C)n(Cc4ccc(OC)c(OC)c4)c3C[C@H]2CN1C(=O)c1ccccc1
COC(=O)[C@@]1(Cc2ccccc2)[C@H]2c3cc(C(=O)N(C)C)n(CCF)c3C[C@H]2CN1C(=O)c1ccccc1
COC(=O)[C@@]1(Cc2ccc(OC)cc2)[C@H]2c3cc(C(=O)N(C)C)n(Cc4nc5ccccc5[nH]4)c3C[C@H]2CN1C(=O)c1ccccc1
COC(=O)[C@@]1(Cc2ccc(OC)cc2)[C@H]2c3cc(C(=O)N(C)C)n(CCc4c[nH]c5ccc(O)cc45)c3C[C@H]2CN1C(=O)c1ccccc1
COC(=O)[C@@]1(Cc2ccccc2)[C@H]2c3cc(C(=O)N(C)C)n(Cc4ccc(O)c(OC)c4)c3C[C@H]2CN1C(=O)c1ccccc1
CS(=O)(=O)c1ccc(CNC(=O)[C@@H]2C[C@H]2[C@@H](NP(=O)(c2ccccc2)c2ccccc2)c2ccccc2)cc1
COC(=O)[C@@]1(Cc2ccc(F)cc2)[C@H]2c3cc(C(=O)N(C)C)n(CCc4ccc(O)c(O)c4)c3C[C@H]2CN1C(=O)c1ccccc1
COC(=O)[C@@]1(Cc2ccccc2)[C@H]2c3cc(C(=O)N(C)C)n(C[C@H](O)CO)c3C[C@H]2CN1C(=O)c1ccccc1
COC(=O)[C@@]1(Cc2ccc(OC)cc2)[C@H]2c3cc(C(=O)N4CCCC4)n(Cc4ccccn4)c3C[C@H]2CN1C(=O)c1ccccc1
COC(=O)[C@@]1(Cc2ccc(F)cc2)[C@H]2c3cc(C(=O)N(C)C)n(Cc4ccc(OC(F)(F)F)cc4)c3C[C@H]2CN1C(=O)c1ccccc1
COC(=O)[C@@]1(Cc2ccc(OC)cc2)[C@H]2c3cc(C(=O)N(C)C)n(Cc4cccc5ccccc45)c3C[C@H]2CN1C(=O)c1ccccc1
COC(=O)C1(CC(C)C)C=C2C(=C(C)C(=O)C2C)CN1 (stereo not given)
COC(=O)[C@@]1(Cc2ccc(F)cc2)[C@H]2c3cc(C(=O)N4CCCC4)n(Cc4ccc(C(F)(F)F)nc4)c3C[C@H]2CN1C(=O)c1ccccc1
COC(=O)[C@@]1(Cc2ccc(OC)cc2)[C@H]2c3cc(C(=O)N4CCCC4)n(CCO)c3C[C@H]2CN1C(=O)c1ccccc1
C[C@@]1(C(NS(=O)(=O)c2cccc3cccnc23)c2ccc(-c3ccccc3)cc2)C[C@H]1C1CCCCC1 (stereo not given in full)
C[C@@H](C(=O)NCC1CC1)[C@@H]1C[C@@]1(C)[C@@H](NC(=O)OCc1ccccc1)c1ccccc1
COC(=O)[C@@]1(Cc2ccc(OC)cc2)[C@H]2c3cc(C(=O)N4CCCC4)n(C[C@H](O)CO)c3C[C@H]2CN1C(=O)c1ccccc1
O=C(NCc1ccccn1)[C@@H]1C[C@H]1[C@@H](NP(=O)(c1ccccc1)c1ccccc1)c1ccccc1
COC(=O)[C@@]1(Cc2ccc(OC)cc2)[C@H]2c3cc(C(=O)N4CCCC4)n(CCF)c3C[C@H]2CN1C(=O)c1ccccc1
C[C@@H](C(=O)N[C@@H](CO)Cc1ccccc1)[C@H]1C[C@]1(C)[C@H](NC(=O)OCc1ccccc1)c1ccccc1
COC(=O)[C@@]1(Cc2ccc(OC)cc2)[C@H]2c3cc(C(=O)N4CCCC4)n(CCN4CCOCC4)c3C[C@H]2CN1C(=O)c1ccccc1
O=C(NCc1cccc2ccccc12)[C@H]1C[C@@H]1[C@H](NP(=O)(c1ccccc1)c1ccccc1)c1ccccc1
Cc1ccc(CNC(=O)[C@H](C)[C@@H]2C[C@@]2(C)[C@@H](NC(=O)OCc2ccccc2)c2ccccc2)c(F)c1F
COC(=O)[C@@]1(Cc2ccc(OC)cc2)[C@H]2c3cc(C(=O)N(C)C)n(Cc4ccc(OC)c(OC)c4)c3C[C@H]2CN1C(=O)c1ccccc1
COC(=O)[C@@]1(Cc2ccc(F)cc2)[C@H]2c3cc(C(=O)N4CCCC4)n(CCc4c[nH]c5cc(F)ccc45)c3C[C@H]2CN1C(=O)c1ccccc1

From PubChem BioAssay (NCATS)
